RGS4 inh: Inhibitors of Regulator of G Protein Signaling (RGS) 4: qHTS; Regulator of G-protein signaling 4 (Homo sapiens), P49798; Transcreener GDP fluorescence polarization, RGS4-accelerated GTP hydrolysis; Potency, µM (series often up to 114 µM), most hits filed as inhibitors; hit rate 0.039% among 390,000; AID 504845, 2011; further: nearly all actives have a fitted effect of over 75% in size
Target sequence (P49798 whole entry, looked up): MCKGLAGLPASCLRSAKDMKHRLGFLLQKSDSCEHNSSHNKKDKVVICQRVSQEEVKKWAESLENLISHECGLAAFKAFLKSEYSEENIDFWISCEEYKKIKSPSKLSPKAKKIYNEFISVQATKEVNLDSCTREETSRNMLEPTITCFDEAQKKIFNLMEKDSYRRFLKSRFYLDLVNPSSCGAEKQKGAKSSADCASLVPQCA
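MLSMR compounds (23 nl, pin-transferred) preincubated 10 min at room temperature with a 500nM (2x) first reagent, then RGS4 at 900nM (2x) plus Transcreener GDP mix added; fluorescence polarization (620/688 nm) read before and after 90 min at 30 °C.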
CtBP-E1A inh: qHTS Assay for Inhibitors of the CtBP/E1A Interaction; AID 651724, 2012; activity change, % (test concentration not listed); AlphaScreen GST-E1A/His-CtBP binding, 1536-well; hits give low values; hit rate 0.49% among 340,000; in the data active means activity change below about -65%; inconclusive means mostly about -30% to -63%
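Steps: dispense buffer (Tris pH 8.0, NaCl 300 mM, TCEP 1 mM, BSA, Tween 20); add 5X protein mix (GST-E1A, His-CtBP, 125 nM each); pin 23 nL compound; 2 h at 37 °C, dark; add 5X beads (50 ug/mL); 1 h; read.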
Six1-Eya2 inh: qHTS Assay for Inhibitors of the Six1/Eya2 Interaction; hit rate 0.56% among 360,000; activity change, % (no concentration beside the values); Homeobox protein SIX1 (Homo sapiens) + Protein phosphatase EYA2 (Homo sapiens), …; AID 651725, 2012; AlphaScreen GST-Six1/His-Eya2 binding, biochemical; hits give low values; in the data active means activity change below about -65%; inconclusive means mostly about -30% to -63%
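Six1/Eya2 binding was read as AlphaScreen signal after compounds were pinned into GST-Six1 plus His-tagged Eya2 (5X stock 250/500 nM) in pH 8.0 Tris/NaCl/TCEP buffer, beads added, then incubated 1 h, 37 C, dark.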
GRP78 ERSR act: qHTS for Inducers of the Endoplasmic Reticulum Stress Response (ERSR) in Human Glioma: qHTS; U87-MG GRP78 promoter luciferase reporter, 16 h; Potency, µM, actives largely listed as activators; hit rate 0.02% among 420,000; AID 602332, 2012; further: series mostly up to about 76 µM; nearly all actives have a fitted effect of over 35% in size
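ERSR induction read as luciferase luminescence (Bright-Glo, 10 min at room temperature) in stably transfected human U87-MG glioma cells exposed to compounds for 16 h, using GRP78 as sensor.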
pAkt inh: HTS Assay for Inhibitors of Akt Phophorylation: Primary Screen; activity change, % for hits at 50 µM; hit rate 0.32% among 360,000; Neuro2A IGF-stimulated pAkt S473 HTRF, 20 min; hits give low values; in the data active means activity change below about -80%; inconclusive means mostly about -51% to -80%
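Single-point screen (50 µM final compound) in Neuro2A cells stimulated 20 min with 6 nM IGF at 37 deg C. After lysis, Ser473-phosphorylated Akt read by HTRF (ex 330 nm, em 615/665 nm) as the 665/615 ratio.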
Numbers stand for hits; n = inactive; u = inconclusive; x = not tested or not shown. An excerpt weighted towards active compounds, which were near 0.88% of everything screened. Unless noted, the call rests on the fitted dose curve; in most records, active means well fitted curve in the direction sought with a large enough effect; inconclusive means small, poorly fitted or top-dose-only effect, or another doubt; inactive means no such curve, though single readings can be large; an effect the other way counts as inactive or inconclusive.

SMILES	RGS4 inh	CtBP-E1A inh	Six1-Eya2 inh	GRP78 ERSR act	pAkt inh
Cc1cc2nccc(C)c2cc1C	x	x	x	n	x
COc1ccc2c(c1)OC(C)CN(CCNC(=O)C1CCOC1)C2 (stereo not given)	x	x	x	n	x
O=C(Nc1nc(-c2cc(F)ccc2F)cs1)c1ccccn1	n	n	n	n	n
COc1ccc(OC)c(CN2CCOc3ccc(C(O)c4cccnc4)cc3C2)c1 (stereo not given)	x	x	x	n	x
CCOC(=O)Nc1ccc2c(c1)C(=NNC(N)=S)c1ccccc1-2	n	-65	-79	n	n
O=C(CNC(=O)c1ccccc1O)N/N=C/c1cc(Br)ccc1OC(=O)/C=C/c1ccco1	u	-95	-85	n	n
O=C(N/N=C\c1c(O)ccc2ccccc12)c1cncc(Br)c1	n	u	u	n	n
Cc1cnc(C(=O)Nc2cccc3cccnc23)cn1	n	n	n	n	-109%
C/C(=N\OCC(=O)N/N=C/c1ccccc1O)c1cccs1	n	-67	u	n	n
Nc1nonc1-n1nnc(C(=O)N/N=C/c2cc(Br)ccc2O)c1CNc1ccccc1	n	n	n	n	n
CN(C)c1cc[n+](CC(=O)Nc2ccccc2C(F)(F)F)cc1	n	n	n	n	n
Cc1cc(CNC(=O)CCN2Cc3cc(Cl)ccc3OC(C)C2)nn1C (stereo not given)	x	x	x	n	x
c1ccc(-c2cn(C[C@H]3CC[C@H](Cn4cc(-c5ccccn5)nn4)O3)nn2)nc1	n	-90	-92	n	n
CCOC(=O)CNC(=O)C1CCCN(c2ncccn2)C1 (stereo not given)	n	u	-83	n	n
COc1cccc(/C=c2/[nH]c(=O)/c(=C\c3cccc(OC)c3OC)[nH]c2=O)c1OC	x	x	x	n	x
Cc1occc1C(=O)N/N=C/c1c(O)ccc2ccccc12	n	n	n	n	n
CN(CC(=O)N1CCOCC1)Cc1c(Cl)cccc1NC(=O)c1ccccc1	x	x	x	n	x
O=C(N/N=C/c1ccc(O)c2ncccc12)c1cccc(Br)c1	n	-92	-82	n	n
O=C(N/N=C/c1cc(Br)ccc1O)c1ccncc1	n	-94	-93	n	n
CC(C)(C)c1ccc(C(=O)C[n+]2ccc(Cl)c3ccc(Cl)cc32)cc1	x	x	x	n	x
CCC(C)C(=O)N1c2ccccc2C(=C2SC(C(=O)OC)=C(C(=O)OC)S2)C(=S)C1(C)C (stereo not given)	n	-83	-80	n	n
O=C(NCCc1ccncc1)c1cnn(-c2ncc3c(n2)-c2ccccc2CCC3)c1C1CC1	x	x	x	n	x
CC(=O)c1cccc(Nc2nc(-c3sc(C)nc3C)cs2)c1	n	u	u	n	n
O=C(COc1ccccc1)Nc1nc(-c2ccncc2)cs1	n	n	n	n	n
COCc1cc(C)nc(OCC(=O)N/N=C/c2ccc(O)cc2O)c1C#N	n	-88	-84	n	n
SMILES	RGS4 inh	CtBP-E1A inh	Six1-Eya2 inh	GRP78 ERSR act	pAkt inh
CC1CCc2nc3ccc(S(=O)(=O)N4CCC(C(=O)NCc5ccccc5Cl)CC4)cc3c(C(=O)O)c2C1 (stereo not given)	n	-66	-73	n	n
COc1cc(CO)cc(-c2cc(CO)cc(OC)c2OC)c1OC	n	n	n	n	-107%
Nc1nc(-c2ccccc2)[nH]c(=O)c1N=O	n	x	u	n	n
O=C(c1ccc2c(c1)OCO2)N(Cc1cc2ccc(F)cc2nc1N1CCC(O)CC1)CC1CCCO1 (stereo not given)	x	x	x	n	x
O=C(C[n+]1ccncc1)c1ccc(Br)cc1	x	x	x	n	x
CN1CCN(S(=O)(=O)c2cccc(C(=O)Nc3cc(C(N)=O)cc(C(N)=O)c3)c2)CC1	n	u	-66	n	n
CC(=NNc1nc2ccccc2o1)c1ncccn1	n	n	-90	n	n
Cc1nc(N)sc1-c1csc(Nc2cc(N(C)C)ccc2Cl)n1	x	u	-73.2	n	n
Cn1nnc(NC(=S)NC(=O)c2ccc(-c3ccc(Br)cc3)o2)n1	u	-69	-72	n	n
Cc1nccn1CC(=O)N/N=C/c1ccccc1O	n	-96	-81	n	n
